Most compounds without a hit are left out; they make up all but 17% or so of the library.
DT40 TDP1 no CPT: qHTS for Inhibitors of human tyrosyl-DNA phosphodiesterase 1 (TDP1): qHTS in cells in absence of CPT; DT40 Tdp1-/- hTDP1 cells, no CPT, ATP luminescence, 48 h; Potency, µM (titrated, usually from 46.2 µM), for the others: at the top dose activity change, negative = growth inhibition, usual class: inhibitors; 420,000 compounds, 15% hits; AID 686978, 2013; note: % is set by controls: 0 for no effect and ±100 for the full control effect; nearly all actives have a fitted effect of over 55% in size
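Chicken DT40 Tdp1-/- cells stably complemented with human TDP1 were seeded at 400 cells/well with DMSO in place of 20 nM camptothecin. After compound pinning, cells grew at least 48 hr at 37 °C; viability read by CellTiter-Glo luminescence.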
ClpP mod: qHTS Assay for Activators of ClpP; purified B. subtilis ClpP, FRET peptide cleavage, 20 min; 340,000 compounds, 1.9% hits; ATP-dependent Clp protease proteolytic subunit (Bacillus subtilis (strain 168)), P80244; Potency, µM (doses to about 57.5 µM), inactives show at the top dose activity change, negative = active; active = well fitted falling curve with a large enough effect; inconclusive = small, poorly fitted or top-dose-only effect; inactive = no such curve, though single readings can be large or run the other way; note: the source files actives as falling curves though it sought activators and does not explain the sign; nearly all actives have a fitted effect of over 65% in size
Target sequence (P80244 whole entry, looked up): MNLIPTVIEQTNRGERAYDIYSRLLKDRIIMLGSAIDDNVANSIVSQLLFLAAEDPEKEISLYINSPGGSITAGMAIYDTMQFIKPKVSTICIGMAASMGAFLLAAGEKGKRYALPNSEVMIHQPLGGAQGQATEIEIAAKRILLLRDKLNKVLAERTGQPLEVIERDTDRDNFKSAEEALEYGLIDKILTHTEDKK
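FRET quenching reversal measured ClpP activation: 10 microg/mL B. subtilis ClpP at pH 8 with the FRET-FV decapeptide, read at 430 nm after 320 nm excitation. The 20-min minus 0-min signal was scaled between DMSO/no-enzyme wells and ADEP (5.8 microM final).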
DT40 TDP1 CPT: DT40-hTDP1 cell growth loss with CPT | AID 686979 | Potency, µM (series often up to 46.2 µM), for the others: at the highest dose activity change, negative = growth inhibition, usual class: inhibitors | chicken DT40 Tdp1-/-;hTDP1 cells + 20 nM CPT, ATP luminescence, 48 h | 420,000 compounds, 12% hits; note: % is set by controls: 0 for no effect and ±100 for the full control effect; nearly all actives have a fitted effect of over 55% in size
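Cell growth measured by CellTiter-Glo luminescence after a minimum 48 h, 37 C compound exposure with 20 nM CPT in Tdp1-knockout DT40 cells stably expressing hTDP1, seeded 400/well; qHTS titration format.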
TDP1 inh: blocks human tyrosyl-DNA phosphodiesterase 1. Q9NUW8. recombinant TDP1, AlphaScreen DNA substrate cleavage. Potency, µM (highest dose often 130 µM), for inactives: at the highest dose activity change, negative = inhibition, hits mostly inhibitors. 350,000 compounds, 0.28% hits; note: % is set by controls: 0 for no effect and ±100 for the full control effect; nearly all actives have a fitted effect of over 40% in size
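Signal: AlphaScreen proximity between streptavidin donor and anti-FITC acceptor beads on intact substrate. Reaction: Tdp1 1 nM, substrate 15 nM final, 5 min RT after 15 min compound preincubation.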
The depositor's hits bear a star; ? = inconclusive; / = not tested or not shown; ! = repeats disagree; [ ] = remark or other dose. Unless noted, calls come from the whole dose curve; as a rule, active = well fitted curve in the direction sought with a large enough effect; inconclusive = small, poorly fitted or top-dose-only effect, or another doubt; inactive = no such curve, though single readings can be large; an effect the other way counts as inactive or inconclusive. Potency is the fitted concentration of half-maximal effect.

SMILES	DT40 TDP1 no CPT	ClpP mod	DT40 TDP1 CPT	TDP1 inh
CN(C)CC/C=C1/c2ccc(F)cc2Sc2ccc(Cl)cc21	16µM*	/	?	/
COc1cc(C(=O)OCc2cccc(OC)c2OC)ccc1OCC(=O)N1CCOCC1	3%	-6%	-28%	0%
O=C(Cn1cc(C(=O)c2cccs2)c2ccccc21)Nc1ccc(Br)cc1	5.8µM*	-1%	?	3%
COc1cc(/C=C/C(=O)OC(C)C(=O)NC2CCCCC2C)cc(Cl)c1OC (centres undefined)	?	?	?	3%
CCN1C(=O)[C@H]2[C@H]3CN=C(SC)N3[C@@](C)(C(=O)OC)[C@H]2C1=O	0%	-1%	-6%	/
COC(=O)c1cc(C)nc(Nc2nc(C(N)Cc3ccc(Cl)cc3)cs2)n1 (centres undefined)	?	-3%	?	/
Clc1ccccc1CSc1nnc(C2CCNCC2)o1	?	-1%	?	4%
Cc1cnc(C)c(-c2cccc3c2OC(CNC(=O)c2cc(C)on2)C3)n1 (centres undefined)	-7%	/	-1%[9.04 µM]	/
Cc1nonc1CC(=O)N1CCc2c([nH]c3ccccc23)C1c1ccccc1F (centres undefined)	?	/	?	0%
COC(=O)c1ccc(C(NC(=O)OCc2ccccc2)/C(C)=C/[C@@H](C)C(=O)NCCO)cc1 (some centres undefined)	/	/	/	6%
COc1ccc(Br)cc1C(=O)Nc1ccccc1N1CCN(C(=O)c2ccccc2)CC1	16µM*	/	?	-5%
Cc1cc(/N=C/C=C2\N(C)c3ccccc3C2(C)C)n(CCC#N)n1	4.6µM*	-2%	5.8µM*	6%
CC(C)(C)NCc1cc(Br)ccc1OCc1cccs1	?	-1%	?	-3%
CC(C)COc1ccc(C(=O)Nc2ccc(N3CCOCC3)cc2N2CCOCC2)cc1	16µM*	1%	18µM*	5%
C=CCn1c(=O)c2ccccc2n2c(SC(C)C(=O)Nc3nc(-c4ccccc4)cs3)nnc12 (centres undefined)	3.7µM*	-8%	9.2µM*	11%[56.1 µM]
O=C(COc1ccccc1)N1N=C(c2cccnc2)CC1(O)C(F)(F)F (centres undefined)	-30%	-2%	-5%	-8%
COc1ccccc1NS(=O)(=O)c1cc(NC(=O)c2ccc(=O)[nH]c2)ccc1N1CCOCC1	16µM*	-2%	?	5%
O=c1c(-c2ccc(F)cc2)nc2cnc(N3CCOCC3)nc2n1CCc1ccccc1	-2%	/	18%	/
COc1ccc(S(=O)(=O)N2CCC(C(=O)NCCCc3ccccc3)CC2)cc1	-24%	/	4%	0%
CCCc1[nH]n(-c2nc3ccccc3s2)c(=O)c1C=NCC(C)C	23µM*	0%	?	4%
CCN(CC)CCNC(=S)Nc1ccc2nc(N3CCCC3)cc(C)c2c1	10µM*	4%	13µM*	3%
O=C(Nc1ccc([N+](=O)[O-])cc1)Nc1nc(-c2ccc(Cl)s2)cs1	3.7µM*	-1%	4.6µM*	3%
COc1cc(-c2nnc(COc3ccc4ccccc4c3)o2)cc(OC)c1OC	26µM*	?	?	2%
Cc1cc(N2CCCC2)nc2ccc(NC(=S)NCCCOC(C)C)cc12	?	-11%	?	0%
Cc1ccccc1C(=O)OCC(=O)Nc1cccc(S(=O)(=O)N2CCCCC2)c1	?	-2%	?	/
SMILES	DT40 TDP1 no CPT	ClpP mod	DT40 TDP1 CPT	TDP1 inh
COc1ccccc1N(C1=NCCCS1)S(=O)(=O)c1ccc(C(C)(C)C)cc1	23µM*	0%	21µM*	-1%
CC(Oc1ccc(-c2ccccc2)cc1)C(=O)N1CCOCC1 (centres undefined)	?	25µM*	?	7%
Cc1ccc2[nH]c(=O)c(-c3noc(C(C)C)n3)cc2c1	-22%	5%	-4%	1%
CCOc1ccc(NC(=O)CN(C)C(=O)c2cc([N+](=O)[O-])ccc2Sc2ccccc2)cc1OCC	?	1%	?	/
CN(C)c1ccc(/C=C/c2cc(=O)[nH]c3ccccc23)cc1	-29%	-15%	-30%	/
CCCCN(C=O)c1c(CC)nc2c(OCCOc3ccccc3)cccn12	21µM*	-2%	?	/
Cc1ccc(-c2nnc(C3CCN(S(=O)(=O)c4ccc(C)c(C)c4)CC3)o2)cc1	26µM*	0%	?	4%
CC(C)c1ccc(C(=O)CC2(O)C(=O)N(CCc3ccccc3)c3ccc(Cl)cc32)cc1 (centres undefined)	?	0%	?	/
COc1ccc(N=NC2C(=O)N(c3ccccc3)N=C2C)cc1 (centres undefined)	6%	-1%	-3%	/
COC(=O)c1cc2ccccc2oc1=O	-5%	20µM*	-18%	-2%
CC(C)C(NC(=O)c1c(F)cccc1F)C(=O)NCCc1ccc(S(N)(=O)=O)cc1 (centres undefined)	10%	/	3%	-10%
CC(C)(C)[C@H]1C=C(C(=O)Nc2ccccc2)O[C@@H](OCCCCO)C1	?	2%	?	/
Cc1ccccc1N1CCN(C2CCCN(C(=O)c3noc4c3CCCC4)C2)CC1 (centres undefined)	8.2µM*	-1%	9.2µM*	9%
c1ccc(CSc2nc3ccccc3[nH]2)cc1	?	/	-7%	0%
Cc1ccc(C(=O)OC(C)C(=O)N(C)C2CCCCC2)cc1S(=O)(=O)N1CCCCC1 (centres undefined)	23µM*	-1%	?	0%
COc1ccc(-c2nnc(SCC(=O)N(C)C3CCCCC3)o2)cc1OC	12µM*	1%	16µM*	6%
CCc1ccc(NC(=O)CC2C(=O)N(c3cccc(OC)c3)C(=O)N2Cc2ccc(F)cc2)cc1 (centres undefined)	18µM*	0%	23µM*	3%
O=C(NCc1ccccc1)Nc1cccn(Cc2ccccc2)c1=O	-1%	25µM*	1%	5%
CN(c1ccccc1)S(=O)(=O)c1cccc(C(=O)NCc2ccccc2)c1	16µM*	-1%	?	0%
COc1ccc(N(CC(=O)NCCc2ccccc2)S(=O)(=O)c2c(C)nn(C)c2C)cc1	?	-4%	-12%	2%
COc1ccc(C2=NOC(C(=O)NCc3cccs3)C2)cc1 (centres undefined)	2.9µM*	-1%	5.2µM*	-4%
CC(=O)c1cccc(NC(=O)CSc2nnc(C(C)N(C)C)n2Cc2ccccc2)c1 (centres undefined)	23µM*	/	?	6%
COc1ccc(S(=O)(=O)n2cccc2)cc1	-4%	-1%	-5%	/
S=C1SCN(CCc2ccccc2)CN1CCc1ccccc1	18µM*	-1%	?	/
